Reference: PubChem BioAssay AID463173 (ICCB-Longwood Screening Facility, Harvard Medical School, 2010)
Among all 52,000 compounds or so, about 4,300 (8.3%) were called active. Shown is part of a subset that was picked to be rich in actives. Values without a mark were called inactive. Cut-off read from the data, not from the text of the source: active = survival mostly below about 52% (no sharp cut-off); inactive = mostly above about 56%.

What follows are compounds tested on DeltatarO mutant (assay: growth inhibition of S. aureus wild type versus tarO mutant, primary screen, teichoic acid synthesis inhibitors, RN4220, OD600 (AID 463173)). Details: OD600, 18 h, hits give low values, screened at 18.75 µg/mL (by protocol).
O=c1[nH]c(=O)n(C2CCCCC2)c(O)c1C1=Nc2ccccc2SC(c2ccccc2)C1 (configuration not stated) was tested, and the survival was 93%. For CCOc1nc(Nc2ccc(OC)cc2)nc(N2CCOCC2)n1, the survival was 70% (active). In the case of O=C1c2[nH]nc(-c3ccccc3)c2C(c2ccccc2)N1c1cccc(C(F)(F)F)c1 (configuration not stated), the survival is reported as 20% (active). O=C(c1ccccc1)N1CCN(S(=O)(=O)c2ccccc2)CC1 was tested, and the survival was 68%. In the case of Cc1ccccc1CN1C(=O)c2ccccc2Sc2ccc(C(=O)NCCc3ccccc3)cc21, the survival is reported as 101%. Work on CC(C)Cn1c(=O)c2ccccc2n2c(CCC(=O)NC(C)c3ccccc3)nnc12 (configuration not stated) yielded a survival of 87%. CCOc1ccccc1NC(=O)C1CCCN1S(=O)(=O)c1ccc2nc(-c3ccccc3)[nH]c2c1 (configuration not stated) gave a survival of 50%. For Cc1ccc2c(CNCC(C)c3ccccc3)c(C(=O)O)n(Cc3ccccc3C)c2c1 (configuration not stated), the survival was 70%. In the case of Cn1c(O)c(N=NC(=O)c2ccccc2)c2ccccc21, the survival is reported as 105%. CCN(Cc1ccccc1)Cc1c(O)ccc2oc(C)c(C(=O)Nc3ccc(C)cc3C)c12 was tested, and the survival was 33% (active). CCN(C(=O)CSc1nc2ccccc2nc1Cc1ccc(F)cc1)c1cccc(C)c1 showed a survival of 86%. In the case of CCOc1cc(CNC(=O)c2ccc3c(c2)NC(=O)C2CCCCN32)cc(OCC)c1OCC (configuration not stated), the survival is reported as 107%. For CCN(CC)c1ccc(C(=O)N2CCC(c3ccncc3)CC2)cc1, the survival was 88%. CCCCC(=O)Oc1ccc2oc(-c3ccc(OC)cc3)cc(=O)c2c1 was tested, and the survival was 30% (active). CCc1ccccc1NC(=O)N1CC(C)Sc2ccccc21 (configuration not stated) was tested, and the survival was 77%. With O=C(CSCc1nc2cccnc2n1C1CCCCC1)NCc1cccc(Br)c1 the survival was 105%. Compound Cc1c(Cl)cccc1NC(=O)c1ccc2snnc2c1 has a survival of 126%. In the case of O=C1/C(=C/C2=Cc3ccccc3OC2)SC(=S)N1C1CCS(=O)(=O)C1 (configuration not stated), the survival is reported as 44% (active). CC(=O)Nc1nonc1-c1nnc(SCC(=O)Nc2ccc(F)cc2F)n1-c1ccccc1 was tested, and the survival was 13% (active). In the case of CN(Cc1ccc(F)cc1)S(=O)(=O)c1nnc(NC(=O)c2ccccc2)s1, the survival is reported as 102%. Work on CCCOc1ccc(C2C(=O)N(C3CCCCCC3)CC(=O)N2CCC2=CCCCC2)cc1OC (configuration not stated) yielded a survival of 119%. Compound Cc1cc(C)cc(OCC(=O)Nc2nc(-c3ccc(F)cc3)ns2)c1 has a survival of 89%. For Cc1ccccc1C(=O)Nc1nnc(S(=O)(=O)N(C)Cc2ccc(Cl)cc2)s1, the survival was 102%. With CC(C(=O)Nc1cccc(C#N)c1)n1nc(-c2ccccc2)c2c(c1=O)CCCC2 (configuration not stated) the survival was 20% (active). Work on COc1ccc(-n2nc3c(N4CCC(C(=O)NCCc5ccccc5)CC4)nnc(C)c3c2C)cc1 yielded a survival of 85%. For Cn1c(=O)c2c(nc(N3CCOCC3)n2Cc2cccc(Br)c2)n(C)c1=O, the survival was 80%. Cc1cccc(NS(=O)(=O)c2ccc3oc(=O)c4ncn(C)c4c3c2)c1C gave a survival of 109%. With COc1ccc(CCNC(=O)c2cc3sccc3n2Cc2ccc(Cl)cc2)cc1OC the survival was 88%. Cc1ccc(CC(=O)NCc2nc(-c3cccc(C)c3)no2)cc1 gave a survival of 69%. With COc1ccc(CNC(=O)c2ccc(-c3nc(CSc4ccc(C)cc4)c(C)o3)cc2)cc1OC the survival was -1% (active). For CC(=O)c1ccc(N2CCN(C(=O)NCc3noc4ccc(C)cc34)CC2)cc1, the survival was 45%. With CCSc1ncc(Cl)c(C(=O)Nc2c(C(=O)c3ccccc3)oc3ccccc23)n1 the survival was 79%. For Cc1cccc(OC(=O)c2cc(-c3ccc(C)c(C)c3)on2)c1, the survival was -2% (active). CCN(C(=O)CSc1nc(-c2ccccc2)no1)c1ccccc1 was tested, and the survival was 79%. With O=C(Nc1ccccc1)c1ccc2c(O)c(S(=O)(=O)c3ccc(Cl)cc3)c(=O)[nH]c2c1 the survival was 74%. With COc1ccc(NC(=O)c2oc3ccccc3c2NC(=O)C23CC4CC(CC(C4)C2)C3)cc1 the survival was 80%. Cc1cccc(NC(=O)Cn2c(=O)n(CCCCCC(=O)NCc3ccccc3)c(=O)c3sccc32)c1 showed a survival of 62%. COc1cccc(C(=O)N(Cc2ccc(N(C)C)cc2)Cc2ccco2)c1 was tested, and the survival was 69%. With O=C(Nc1cccc(C(F)(F)F)c1)c1cccs1 the survival was 95%. In the case of Cc1cccc(Cc2cnc(NC(=O)C3Cc4ccc(C)cc4C(=O)O3)s2)c1 (configuration not stated), the survival is reported as 85%. With Cc1ccc(C)c(N2CCN(C(=O)c3ccc4c(c3)N(Cc3ccc(F)cc3)C(=O)c3ccccc3S4=O)CC2)c1 (configuration not stated) the survival was 101%. Work on Cc1ccc(-c2nnc(Nc3ccc(O)cc3)c3ccccc23)cc1S(=O)(=O)N1CCOCC1 yielded a survival of 65%. Compound COc1ccc(-c2noc(-c3ccc(NC4CCCC4)c([N+](=O)[O-])c3)n2)cc1OC has a survival of 55%. Cc1ccc2[nH]c(=O)c3cc(C(=O)NCCCN4CCC(C)CC4)sc3c2c1 gave a survival of 85%. Work on Cc1cc(C)cc(Oc2nc3c(c(=O)n(C)c(=O)n3C)n2Cc2ccc(F)cc2)c1 yielded a survival of 76%. Cc1ccc(-c2nc(C)c(CCNS(=O)(=O)c3ccccc3F)s2)cc1 gave a survival of 76%. For Cc1c(C(=O)Nc2cccc(Cl)c2)oc2ccc(S(=O)(=O)N(C)C3CCCCC3)cc12, the survival was 71%. Work on CC(C)c1ccc(S(=O)(=O)c2nnn3c2nc(NC2CCCC2)c2sccc23)cc1 yielded a survival of 65%. CCN(CC)CCCNC(=O)C1CCN(S(C)(=O)=O)CC1 showed a survival of 85%. For Cc1cccc(CNC(=O)c2ccc3c(c2)N(C)C(=O)C2CCCCN32)c1 (configuration not stated), the survival was 0% (active). COc1ccc(C(=O)Nc2nnc(SCc3cc(=O)n4cccc(C)c4n3)s2)cc1 was tested, and the survival was 72%. In the case of Cc1cccc(NC(=O)CSc2nc(-c3ccccc3Cl)nc3c2Cc2c(CO)cnc(C)c2O3)c1C, the survival is reported as 117%. Compound Cc1ccc(NC(=O)c2sc3nc4c(cc3c2N)CN(Cc2ccccc2)CC4)cc1 has a survival of 110%. Cc1ccc(S(=O)(=O)Nc2cccc(-c3cn4cccc(C)c4n3)c2)c(C)c1 gave a survival of 75%. For COc1ccccc1OCC(=O)N1CCC(c2nc3ccccc3o2)CC1, the survival was 0% (active). With CCOc1ccc(CCNC(c2nnc(-c3ccccc3)o2)c2ccccc2Cl)cc1OCC (configuration not stated) the survival was 1% (active). CCS(=O)(=O)N1CCCc2cc(C(=O)Nc3cc([N+](=O)[O-])ccc3C)ccc21 was tested, and the survival was 42% (active). In the case of O=C(O)CC1c2ccccc2CCN1C(=O)Nc1cc(Cl)ccc1Cl (configuration not stated), the survival is reported as 94%. CCOC(=O)N1CCc2c(sc(NCc3ccc(N(CC)CC)cc3)c2C(=O)Nc2cc(OC)ccc2OC)C1 showed a survival of 71%. With Cc1ccc(CN2c3ccccc3-c3nc(SCC(=O)NCCc4ccccc4)ncc3S2(=O)=O)cc1 the survival was 55%. Cc1cc(NC(=O)CSc2nc(-c3ccccc3C)nc3c2c(=O)n(C)c(=O)n3C)no1 showed a survival of 67%. COc1ccc(OCC(=O)Nc2ccc3oc(-c4ccncc4)nc3c2)cc1 gave a survival of 87%. Compound CSc1cccc(-n2nnc(-c3nsc(NC(=O)c4cccs4)n3)c2C)c1 has a survival of 73%. In the case of COc1cc(-c2nnc(SCC(=O)Nc3cccc(C#N)c3)o2)cc(OC)c1OC, the survival is reported as 110%. Cn1nnnc1SCCCNCc1ccccc1OCc1ccc(Cl)cc1 gave a survival of 66%. COc1ccc(NC(=O)CCNS(=O)(=O)c2cccc3nsnc23)cc1OC showed a survival of 65%. For COc1ccc(N2CCN(CCCNC(=O)c3ccc4nc(Cc5ccccc5)oc4c3)CC2)cc1, the survival was 93%. For Cc1ccsc1CN(C(=O)COc1ccc(Br)cc1)C1CCS(=O)(=O)C1 (configuration not stated), the survival was 73%. In the case of COc1ccc(N2CCN(C(=O)CSc3c4c(nc5ccc(Cl)cc35)CCCC4)CC2)cc1, the survival is reported as 35% (active). Work on COc1ccc(OC)c(NC(=O)c2nc(SCc3ccccc3F)ncc2Cl)c1 yielded a survival of 70%. In the case of CCC(=O)N1c2ccccc2CC1C(=O)NCc1ccc(CC)cc1 (configuration not stated), the survival is reported as 100%. With Cc1c(Cl)cccc1NC(=O)CN(CCc1ccccc1)S(=O)(=O)c1ccccc1 the survival was 49%. With CCOc1ccc(CN2CCN(S(=O)(=O)c3ccc(Cl)cc3)CC2)cc1 the survival was 27% (active). Work on COc1ccc(C(=O)Nc2ccc(NC(=O)c3cccs3)cc2)cc1OC yielded a survival of 72%. COc1c(C)cccc1C(=O)Nc1cccc2ccc(C)nc12 was tested, and the survival was -1% (active). O=C(NCCc1ccccc1)c1cnn(-c2ccc(F)cc2)c1-n1cccc1 gave a survival of 58%. Work on O=C(Oc1ccccc1)c1ccc(F)cc1 yielded a survival of 74%. COc1ccc(NC(=O)CSc2nc3ccccc3n2Cc2cccc(OC)c2)cc1 showed a survival of 134%. COc1ccccc1NC(=O)c1sc2nc(-c3cc4ccccc4oc3=O)[nH]c(=O)c2c1C was tested, and the survival was 106%. In the case of CCn1c2ccccc2c2cc(CN3CCN(Cc4ccccc4C)CC3)ccc21, the survival is reported as -3% (active). With COc1cccc(/C=N/n2c(N)nc3ccccc32)c1OC the survival was 82%. Cc1ccc(Cc2c(C)nc3nc(SCC(=O)NC4CCC(C)CC4)nn3c2C)cc1 (configuration not stated) showed a survival of 131%. In the case of Cc1ccc(S(=O)(=O)Nc2ccc3c(c2)CCCN3C(=O)c2cccs2)cc1C, the survival is reported as 70%. For CCCc1ccc(OC(C)C(=O)Nc2sc3c(c2C(=O)OC)CCCCC3)cc1 (configuration not stated), the survival was 9% (active). In the case of Cc1cc(NC(c2nnc(-c3ccccc3)o2)c2ccccc2F)ccc1Br (configuration not stated), the survival is reported as 40%. In the case of COc1ccc(C)cc1NC(=O)c1ccc2c(c1)CCN2S(=O)(=O)c1ccc(Cl)cc1, the survival is reported as 79%. With CCc1cccc(NC(=O)Nc2ccc3c(c2)N(C)C(=O)c2ccccc2S3)c1 the survival was 26% (active).
